# Laboratory results from PubChem BioAssay (EPA / NIEHS).
# Inconclusive results are not listed. More than one record can exist for a structure, and the calls need not agree. Activity calls are given as the source filed them. The calls were made as follows, unless noted: active = hit-call score of the fitted dose curve at least 0.9, where 1 is the maximum; inactive = score below 0.9.
# Target: Steroid hormone receptor ERR1 (Homo sapiens) (UniProt P11474)
# Test: ATG_ERRa_TRANS: Attagene TRANS-FACTORIAL HepG2 Assay for human Estrogen-Related Receptor alpha (ERRa) (AID 2282971; active = hit-call score of the fitted dose curve at least 0.9, where 1 is the maximum)
# Settings: HepG2 Attagene TRANS reporter, ERRa transactivation
# Outline: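 Signal gain relative to DMSO for an ERRa-Gal4 chimeric receptor, read as reporter mRNA by RT-PCR/capillary electrophoresis. Human HepG2 liver cells, transient multiplex reporter transfection, 24 h chemical exposure.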
# Chain of Steroid hormone receptor ERR1 (Homo sapiens) (P11474 whole entry, looked up): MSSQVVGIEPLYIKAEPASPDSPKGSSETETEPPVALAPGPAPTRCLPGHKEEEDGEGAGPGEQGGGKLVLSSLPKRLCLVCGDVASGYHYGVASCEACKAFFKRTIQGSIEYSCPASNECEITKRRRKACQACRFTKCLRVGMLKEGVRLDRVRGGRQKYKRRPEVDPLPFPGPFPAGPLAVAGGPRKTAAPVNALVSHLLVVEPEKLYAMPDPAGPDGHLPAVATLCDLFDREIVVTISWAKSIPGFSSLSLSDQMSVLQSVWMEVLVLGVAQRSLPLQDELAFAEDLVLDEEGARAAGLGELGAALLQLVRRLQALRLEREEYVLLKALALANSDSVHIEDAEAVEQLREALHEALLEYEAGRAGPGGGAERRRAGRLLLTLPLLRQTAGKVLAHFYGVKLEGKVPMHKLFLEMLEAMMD
row,Compound,outcome
1,OC[C@@H](O)[C@H]1O[C@@H]2O[C@H](C(Cl)(Cl)Cl)O[C@@H]2[C@H]1O,inactive
2,CCOC(=O)CCN(SN(C)C(=O)Oc1cccc2c1OC(C)(C)C2)C(C)C,inactive
3,C=CC(=O)OCC(COC(=O)C=C)(COC(=O)C=C)COC(=O)C=C,inactive
4,CCCSP(=S)(OCC)Oc1ccc(Cl)cc1Cl (configuration not stated),inactive
5,COC(F)(C(F)(F)C(F)(F)F)C(F)(C(F)(F)F)C(F)(F)F (configuration not stated),inactive
6,Clc1cccc(Cl)c1Cl,inactive
7,Brc1ccc(Oc2c(Br)cc(Br)cc2Br)c(Br)c1,inactive
8,N#CCCC(Br)(C#N)CBr (configuration not stated),inactive
9,CC(C)=CC1C(C(=O)OCc2cccc(Oc3ccccc3)c2)C1(C)C (configuration not stated),inactive
10,CCCCS(=O)(=O)Cl,inactive
11,O=[N+]([O-])c1c2ccccc2cc2ccccc12,inactive
12,N#Cc1cccnc1,inactive
13,O=C(O)C1(c2ccc3c(c2)OC[C@H](Cc2ccc(-c4ccccc4)cc2)[C@H]3O)CCCC1,inactive
14,C=CCN=C=S,inactive
15,C[C@]12CC[C@@H](O)C[C@@H]1CC[C@@H]1[C@@H]2CC[C@]2(C)C(=O)CC[C@@H]12,inactive
16,N#Cc1ccncc1,inactive
17,CCOP(=O)(OCC)SCCSCC,inactive
18,Cc1cc(C(C)(C)c2ccc(O)c(C)c2)ccc1O,inactive
19,O=c1nc(O)n(Cl)c(=O)n1Cl,inactive
20,N#Cc1ccccc1Cl,inactive
21,C=C(C)[C@@H]1CC=C(C=O)CC1,inactive
22,CC(C)(C)c1cc([N+](=O)[O-])cc(C(C)(C)C)c1O,inactive
23,C=CC(F)(C(F)(F)F)C(F)(F)C(F)(F)F (configuration not stated),inactive
24,CN(C)c1ccc(N=O)cc1,inactive

# Target: X-box-binding protein 1 (Homo sapiens) (UniProt P17861)
# Test: ATG_Xbp1_CIS: Attagene CIS-FACTORIAL HepG2 Assay for human X-box Binding Protein 1 (XBP1) (AID 2282972)
# Settings: HepG2 XBP1 cis-element reporter, Attagene multiplex; actives raise or lower the signal
# Outline: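 After a 24-hour chemical exposure of HepG2 cells carrying cis-regulated reporters, reporter mRNA levels are assessed. Quantification uses RT-PCR, 6-FAM labelling and capillary electrophoresis. Gain- or loss-of-signal is fitted against DMSO.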
# Chain of X-box-binding protein 1 (Homo sapiens) (P17861 whole entry, looked up): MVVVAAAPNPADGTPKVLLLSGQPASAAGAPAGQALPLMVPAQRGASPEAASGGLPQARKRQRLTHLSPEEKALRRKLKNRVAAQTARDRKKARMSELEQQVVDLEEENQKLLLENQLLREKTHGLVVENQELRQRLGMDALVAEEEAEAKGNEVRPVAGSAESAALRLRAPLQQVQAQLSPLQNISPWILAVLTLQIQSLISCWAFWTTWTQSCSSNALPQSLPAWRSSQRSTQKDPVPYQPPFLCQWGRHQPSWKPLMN
Compound,outcome,AC50
OC[C@@H](O)[C@H]1O[C@@H]2O[C@H](C(Cl)(Cl)Cl)O[C@@H]2[C@H]1O,inactive,–
CC1(C)COP(Oc2ccccc2)OC1,inactive,–
O=C(N[C@H]1CN2CCC1CC2)c1ccc2c(c1)OCCO2,inactive,–
C=CC(=O)OCC(COC(=O)C=C)(COC(=O)C=C)COC(=O)C=C,–,8.13 µM (active)
OC(c1ccc(Cl)cc1)(c1ccc(Cl)cc1)c1cccnc1,inactive,–
CCC(C)(C#N)N=NC(C)(C#N)CC (configuration not stated),inactive,–
CNC(=O)O/N=C/C(C)(C)S(C)(=O)=O,inactive,–
CCC[CH2][Sn]([Cl])([Cl])[CH2]CCC,–,1.2 µM (active)
O=C(NC(=O)c1c(F)cccc1F)Nc1cc(Cl)c(Oc2ncc(C(F)(F)F)cc2Cl)c(Cl)c1,inactive,–
Clc1cccc(Cl)c1Cl,inactive,–
OC(Cc1ccccc1Cl)(Cn1[nH]cnc1=S)C1(Cl)CC1 (configuration not stated),–,100 µM (active)
c1ccc2c(c1)Oc1ccccc1O2,inactive,–
CN(CCCC(O)c1cccnc1)N=O (configuration not stated),inactive,–
NC(=O)c1ccc(N)nc1,inactive,–
O=[N+]([O-])c1c2ccccc2cc2ccccc12,inactive,–
N#Cc1cccnc1,inactive,–
O=c1oc2ccccc2c(O)c1C(CC(O)c1ccc(-c2ccc(Br)cc2)cc1)c1ccccc1 (configuration not stated),inactive,41.7 µM (active)
O=C(O)C1(c2ccc3c(c2)OC[C@H](Cc2ccc(-c4ccccc4)cc2)[C@H]3O)CCCC1,inactive,–
C=CCN=C=S,inactive,–
CCOP(=O)(OCC)SCCSCC,inactive,–
N#Cc1ccccc1Cl,inactive,–
O=S(=O)(F)C(F)(F)C(F)(F)C(F)(F)C(F)(F)F,inactive,–
C=C(C)[C@@H]1CC=C(C=O)CC1,inactive,–
CC(C)(C)c1cc([N+](=O)[O-])cc(C(C)(C)C)c1O,–,4.78 µM (active)
CCOC(=O)Cc1ccccc1,inactive,–
C=CC(F)(C(F)(F)F)C(F)(F)C(F)(F)F (configuration not stated),inactive,–
COP(=S)(OC)Oc1cc(Cl)c(I)cc1Cl,–,38.6 µM (active)
